The assay addresses Nonstructural protein 3 (Zika virus) (UniProt A0A024AXB9).

Molecules are shown by their SMILES.

Chain of Nonstructural protein 3 (Zika virus) (A0A024AXB9 as listed by the source): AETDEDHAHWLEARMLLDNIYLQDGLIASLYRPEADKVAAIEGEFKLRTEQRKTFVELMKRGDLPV

The pKD is the negative decadic logarithm of the KD, by convention in mol/L. For the molecule `O=C(Nc1ccc2c(c1)[C@H]1CC[C@H]2N1)c1cc(Cl)cc2[nH]ncc12`, the pKD by setting is: (PRVABC59, Concentration 10.0 uM, Immobilization level 3900.0 pg/mm2, Rmax 29.0 pg/mm2, ka 207440.056 M-1s-1, kd 1.881 1/s) 5.04; (PRVABC59, Concentration 10.0 uM, Immobilization level 4900.0 pg/mm2, Rmax 21.0 pg/mm2, ka 356637.156 M-1s-1, kd 1.239 1/s) 5.46; (PRVABC59, Concentration 10.0 uM, Immobilization level 5500.0 pg/mm2, Rmax 38.0 pg/mm2, ka 209576.876 M-1s-1, kd 1.619 1/s) 5.11; (PRVABC59, Concentration 10.0 uM, Immobilization level 10000.0 pg/mm2, Rmax 35.0 pg/mm2, ka 240196.621 M-1s-1, kd 1.957 1/s) 5.09; (PRVABC59, Concentration 10.0 uM, Immobilization level 12000.0 pg/mm2, Rmax 27.0 pg/mm2, ka 216801.208 M-1s-1, kd 1.112 1/s) 5.29; (PRVABC59, Concentration 10.0 uM, Immobilization level 13000.0 pg/mm2, Rmax 42.0 pg/mm2, ka 287948.566 M-1s-1, kd 1.743 1/s) 5.22.
Regarding `CCc1nc2c(C(=O)Nc3ccc4c(c3)CNC4)cc(Br)cc2[nH]1`, the pKD reads like this: (PRVABC59, Concentration 10.0 uM, Immobilization level 10000.0 pg/mm2, Rmax 30.0 pg/mm2, ka 310193.647 M-1s-1, kd 0.373 1/s) 5.92; (PRVABC59, Concentration 10.0 uM, Immobilization level 12000.0 pg/mm2, Rmax 36.0 pg/mm2, ka 171120.142 M-1s-1, kd 0.256 1/s) 5.83; (PRVABC59, Concentration 10.0 uM, Immobilization level 13000.0 pg/mm2, Rmax 31.0 pg/mm2, ka 250565.843 M-1s-1, kd 0.327 1/s) 5.88.
Regarding `COc1cc(Br)cc(C(=O)Nc2ccc3c(c2)CNC3)c1`, the pKD came out at 6.29 (PRVABC59, Concentration 10.0 uM, Immobilization level 3900.0 pg/mm2, Rmax 30.0 pg/mm2, ka 1022660.121 M-1s-1, kd 0.519 1/s); 6.16 (PRVABC59, Concentration 10.0 uM, Immobilization level 4900.0 pg/mm2, Rmax 37.0 pg/mm2, ka 628733.109 M-1s-1, kd 0.436 1/s); 6.22 (PRVABC59, Concentration 10.0 uM, Immobilization level 5500.0 pg/mm2, Rmax 32.0 pg/mm2, ka 715576.018 M-1s-1, kd 0.434 1/s); 6.15 (PRVABC59, Concentration 10.0 uM, Immobilization level 10000.0 pg/mm2, Rmax 31.0 pg/mm2, ka 878454.345 M-1s-1, kd 0.618 1/s); 6 (PRVABC59, Concentration 10.0 uM, Immobilization level 12000.0 pg/mm2, Rmax 51.0 pg/mm2, ka 505054.059 M-1s-1, kd 0.503 1/s); 6.16 (PRVABC59, Concentration 10.0 uM, Immobilization level 13000.0 pg/mm2, Rmax 45.0 pg/mm2, ka 775706.649 M-1s-1, kd 0.539 1/s).
As for `CNC(=O)[C@H](Nc1ccc2c(c1)CNC2)c1cc(Cl)cc(C2CC2)c1`, the pKD came out at 6.54 (PRVABC59, Concentration 10.0 uM, Immobilization level 10000.0 pg/mm2, Rmax 21.0 pg/mm2, ka 735105.2 M-1s-1, kd 0.212 1/s); 6.53 (PRVABC59, Concentration 10.0 uM, Immobilization level 12000.0 pg/mm2, Rmax 44.0 pg/mm2, ka 423211.762 M-1s-1, kd 0.126 1/s); 6.57 (PRVABC59, Concentration 10.0 uM, Immobilization level 13000.0 pg/mm2, Rmax 34.0 pg/mm2, ka 634638.949 M-1s-1, kd 0.171 1/s).
Take `O=C(Nc1cc(Cl)cc(C(=O)Nc2ccc3c(c2)CNC3)c1)OCc1ccccc1`: the pKD runs as follows: (PRVABC59, Concentration 1.0 uM, Immobilization level 3900.0 pg/mm2, Rmax 38.0 pg/mm2, ka 196121.646 M-1s-1, kd 0.113 1/s) 6.24; (PRVABC59, Concentration 1.0 uM, Immobilization level 4900.0 pg/mm2, Rmax 45.0 pg/mm2, ka 144681.299 M-1s-1, kd 0.064 1/s) 6.35; (PRVABC59, Concentration 1.0 uM, Immobilization level 4900.0 pg/mm2, Rmax 45.0 pg/mm2, ka 172692.705 M-1s-1, kd 0.081 1/s) 6.33; (PRVABC59, Concentration 1.0 uM, Immobilization level 5500.0 pg/mm2, Rmax 49.0 pg/mm2, ka 194075.024 M-1s-1, kd 0.087 1/s) 6.35; (PRVABC59, Concentration 1.0 uM, Immobilization level 5500.0 pg/mm2, Rmax 54.0 pg/mm2, ka 112858.156 M-1s-1, kd 0.052 1/s) 6.33; (PRVABC59, Concentration 10.0 uM, Immobilization level 3900.0 pg/mm2, Rmax 44.0 pg/mm2, ka 164681.147 M-1s-1, kd 0.126 1/s) 6.12.
As for `O=C(Nc1ccc2c(c1)CNC2)c1cc(Cl)cc2c1CCC2`, the pKD worked out at 5.36 (PRVABC59, Concentration 10.0 uM, Immobilization level 10000.0 pg/mm2, Rmax 25.0 pg/mm2, ka 106816.236 M-1s-1, kd 0.472 1/s); 5.14 (PRVABC59, Concentration 10.0 uM, Immobilization level 12000.0 pg/mm2, Rmax 64.0 pg/mm2, ka 30866.003 M-1s-1, kd 0.225 1/s); 5.32 (PRVABC59, Concentration 10.0 uM, Immobilization level 13000.0 pg/mm2, Rmax 31.0 pg/mm2, ka 79832.742 M-1s-1, kd 0.384 1/s).
As for `O=C(Nc1ccc2c(c1)CNC2)c1cccc2[nH]ncc12`, the pKD runs as follows: (PRVABC59, Concentration 10.0 uM, Immobilization level 10000.0 pg/mm2, Rmax 19.0 pg/mm2, ka 1068955.381 M-1s-1, kd 0.689 1/s) 6.19; (PRVABC59, Concentration 10.0 uM, Immobilization level 12000.0 pg/mm2, Rmax 37.0 pg/mm2, ka 703955.922 M-1s-1, kd 0.285 1/s) 6.39; (PRVABC59, Concentration 10.0 uM, Immobilization level 13000.0 pg/mm2, Rmax 29.0 pg/mm2, ka 931164.005 M-1s-1, kd 0.45 1/s) 6.32.
Consider `O=C(Nc1ccc2c(c1)CNC2)c1cc(Br)cc2ccccc12`, for which the pKD was 6.18 (PRVABC59, Concentration 10.0 uM, Immobilization level 10000.0 pg/mm2, Rmax 20.0 pg/mm2, ka 1054680.734 M-1s-1, kd 0.691 1/s); 6.04 (PRVABC59, Concentration 10.0 uM, Immobilization level 12000.0 pg/mm2, Rmax 63.0 pg/mm2, ka 507441.603 M-1s-1, kd 0.463 1/s); 5.72 (PRVABC59, Concentration 10.0 uM, Immobilization level 13000.0 pg/mm2, Rmax 45.0 pg/mm2, ka 357590.388 M-1s-1, kd 0.673 1/s).
On to `Cc1cc(NC(=O)c2cc(Cl)cc3[nH]ncc23)ccc1N1CCNCC1`, for which the pKD runs as follows: (PRVABC59, Concentration 10.0 uM, Immobilization level 10000.0 pg/mm2, Rmax 68.0 pg/mm2, ka 142841.774 M-1s-1) 4.45; (PRVABC59, Concentration 10.0 uM, Immobilization level 12000.0 pg/mm2, Rmax 26.0 pg/mm2, ka 204393.234 M-1s-1, kd 2.532 1/s) 4.91; (PRVABC59, Concentration 10.0 uM, Immobilization level 13000.0 pg/mm2, Rmax 38.0 pg/mm2, ka 209487.853 M-1s-1, kd 3.706 1/s) 4.75.
Consider `O=C(Nc1ccc2c(n1)CNC2)c1cc(Cl)cc2[nH]ncc12`, for which the pKD by setting is: (PRVABC59, Concentration 10.0 uM, Immobilization level 3900.0 pg/mm2, Rmax 29.0 pg/mm2, ka 330423.124 M-1s-1, kd 0.318 1/s) 6.02; (PRVABC59, Concentration 10.0 uM, Immobilization level 4900.0 pg/mm2, Rmax 43.0 pg/mm2, ka 188485.066 M-1s-1, kd 0.307 1/s) 5.79; (PRVABC59, Concentration 10.0 uM, Immobilization level 5500.0 pg/mm2, Rmax 45.0 pg/mm2, ka 189855.655 M-1s-1, kd 0.314 1/s) 5.78; (PRVABC59, Concentration 10.0 uM, Immobilization level 10000.0 pg/mm2, Rmax 55.0 pg/mm2, ka 105317.175 M-1s-1, kd 0.527 1/s) 5.3; (PRVABC59, Concentration 10.0 uM, Immobilization level 12000.0 pg/mm2, Rmax 96.0 pg/mm2, ka 37343.204 M-1s-1, kd 0.288 1/s) 5.11; (PRVABC59, Concentration 10.0 uM, Immobilization level 13000.0 pg/mm2, Rmax 49.0 pg/mm2, ka 130791.962 M-1s-1, kd 0.347 1/s) 5.58.
`Nc1cc(Cl)cc(C(=O)Nc2ccc3c(c2)CNC3)c1N` showed a pKD (PRVABC59, Concentration 10.0 uM, Immobilization level 10000.0 pg/mm2, Rmax 26.0 pg/mm2, ka 624754.243 M-1s-1, kd 0.161 1/s) of 6.59; a pKD (PRVABC59, Concentration 10.0 uM, Immobilization level 12000.0 pg/mm2, Rmax 44.0 pg/mm2, ka 261141.936 M-1s-1, kd 1.029 1/s) of 5.4; a pKD (PRVABC59, Concentration 10.0 uM, Immobilization level 13000.0 pg/mm2, Rmax 23.0 pg/mm2, ka 816818.479 M-1s-1, kd 0.326 1/s) of 6.4.
On to `O=C(Nc1ccc2c(c1)CNC2)c1cc(F)cc2[nH]nnc12`, for which the pKD stood at 5.35 (PRVABC59, Concentration 10.0 uM, Immobilization level 10000.0 pg/mm2, Rmax 22.0 pg/mm2, ka 162374.237 M-1s-1, kd 0.724 1/s); 4.9 (PRVABC59, Concentration 10.0 uM, Immobilization level 12000.0 pg/mm2, Rmax 50.0 pg/mm2, ka 32556.979 M-1s-1, kd 0.41 1/s); 5 (PRVABC59, Concentration 10.0 uM, Immobilization level 13000.0 pg/mm2, Rmax 48.0 pg/mm2, ka 67317.145 M-1s-1, kd 0.674 1/s).
In the case of `O=C(Nc1ccc2c(c1)CNC2)c1cc(Br)cc2c1OCO2`, the pKD by setting is: (PRVABC59, Concentration 10.0 uM, Immobilization level 10000.0 pg/mm2, Rmax 23.0 pg/mm2, ka 221801.012 M-1s-1, kd 2.02 1/s) 5.04; (PRVABC59, Concentration 10.0 uM, Immobilization level 12000.0 pg/mm2, Rmax 42.0 pg/mm2, ka 116147.62 M-1s-1, kd 1.164 1/s) 5; (PRVABC59, Concentration 10.0 uM, Immobilization level 13000.0 pg/mm2, Rmax 30.0 pg/mm2, ka 164731.302 M-1s-1, kd 1.67 1/s) 4.99.
Take `COCCNC(=O)[C@H](Nc1ccc2c(c1)CNC2)c1cc(Cl)cc(C2CC2)c1`: the pKD was 6.83 (PRVABC59, Concentration 10.0 uM, Immobilization level 10000.0 pg/mm2, Rmax 39.0 pg/mm2, ka 617826.514 M-1s-1, kd 0.092 1/s); 6.7 (PRVABC59, Concentration 10.0 uM, Immobilization level 12000.0 pg/mm2, Rmax 47.0 pg/mm2, ka 381252.779 M-1s-1, kd 0.077 1/s); 6.7 (PRVABC59, Concentration 10.0 uM, Immobilization level 13000.0 pg/mm2, Rmax 46.0 pg/mm2, ka 474021.576 M-1s-1, kd 0.094 1/s).
On to `CCc1cc(Cl)cc(C(=O)Nc2ccc3c(c2)CNC3)c1`, for which the pKD (PRVABC59, Concentration 10.0 uM, Immobilization level 10000.0 pg/mm2, Rmax 7.0 pg/mm2, ka 456970.038 M-1s-1, kd 1.322 1/s) was determined as 5.54; the pKD (PRVABC59, Concentration 10.0 uM, Immobilization level 12000.0 pg/mm2, Rmax 55.0 pg/mm2, ka 33985.237 M-1s-1, kd 0.743 1/s) was 4.66; the pKD (PRVABC59, Concentration 10.0 uM, Immobilization level 13000.0 pg/mm2, Rmax 17.0 pg/mm2, ka 179212.289 M-1s-1, kd 1.129 1/s) was found to be 5.2.
Consider `N#C[C@H](Nc1ccc2c(c1)CNC2)c1cc(Cl)cc(C2CC2)c1`, for which the pKD worked out at 5.12 (PRVABC59, Concentration 10.0 uM, Immobilization level 10000.0 pg/mm2, Rmax 28.0 pg/mm2, ka 179746.524 M-1s-1, kd 1.36 1/s); 5.37 (PRVABC59, Concentration 10.0 uM, Immobilization level 12000.0 pg/mm2, Rmax 42.0 pg/mm2, ka 91353.604 M-1s-1, kd 0.386 1/s); 5.02 (PRVABC59, Concentration 10.0 uM, Immobilization level 13000.0 pg/mm2, Rmax 52.0 pg/mm2, ka 98756.182 M-1s-1, kd 0.944 1/s).

Source of the values: ChEMBL document CHEMBL5598561, “ASAP - In vitro binding kinetics” (2024).
